# Only some compounds are listed: those with a hit (about 19% of all), similar ones and a draw of the others.
# IL-1B inflam inh: qHTS for Inhibitors of Inflammasome Signaling: IL-1-beta AlphaLISA Primary Screen; hit rate 4.7% among 360,000; THP-1 LPS/ATP IL-1B secretion, AlphaLISA, 16 h; stronger effect = lower value; activity change, % at 57.5 µM; AID 743279, 2014; in the data active = activity change below about -50%; inconclusive = mostly about -30% to -49%
#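 Secreted IL-1B measured by AlphaLISA bead assay after 16 h compound exposure of THP-1 cells; compounds (final up to 57.5 uM) added 1 h before LPS (250 ng/mL) and ATP (1.25 mM) stimulation; lower signal means less secretion.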
# HT1080 IDH1KD tx: qHTS for induction of synthetic lethality in tumor cells producing 2HG: qHTS for the HT-1080-IDH1KD cell line | hit rate 2% among 360,000 | Potency, µM (doses to about 46.1 µM), for the others: at the top dose activity, negative = toxicity, actives largely listed as cytotoxic | HT-1080 IDH1 knockdown viability, ATP luminescence, 48 h | AID 686971, 2013;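 also: potency is read from the fitted curve at half-maximal effect; 0% = DMSO wells and -100% = cell-free medium wells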
#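 Using the IDH1-knockdown HT-1080 line run in the same batch and compound series as the NT line, viability after 48 h at 37 °C was determined by CellTiter-Glo luminescence and expressed as % activity.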
# HT1080-NT tox: qHTS for induction of synthetic lethality in tumor cells producing 2HG: qHTS for the HT-1080-NT fibrosarcoma cell line; HT-1080-NT fibrosarcoma viability, CellTiter-Glo ATP luminescence, 48 h; Potency, µM (series often up to 46.1 µM), inactives show at the highest dose activity, negative = less viability, hits mostly cytotoxic; hit rate 1.6% among 360,000; AID 686970, 2013;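 also: NT is the 2HG producing partner of a matched IDH1 knockdown line; potency is read from the fitted curve at half-maximal effect; 0% = DMSO-treated cells and -100% = media-only wells without cells; nearly all actives have a fitted effect of over 55% in size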
#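 Fibrosarcoma NT cells, 750 per well in 5% FBS RPMI, were exposed to compound for 48 hours. Viability: CellTiter-Glo luminescence.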
# uPA generation: qHTS for Inhibitors of Cell Surface uPA Generation. cell surface uPA generation assay, qHTS. Potency, µM (titrated, usually from 38.3 µM), for the others: at the highest dose activity change, negative = inhibition, most hits filed as inhibitors. hit rate 0.31% among 330,000. AID 540303, 2011; active = well fitted inhibition curve with a large enough effect; inconclusive = small, poorly fitted or top-dose-only effect; inactive = no such curve, though single readings can be large or run the other way; tested in mouse RAW 264.7 cells; also: potency is read from the fitted curve at half-maximal effect; nearly all actives have a fitted effect of over 55% in size
# DT40 TDP1 CPT: qHTS for Inhibitors of human tyrosyl-DNA phosphodiesterase 1 (TDP1): qHTS in cells in presence of CPT. chicken DT40 Tdp1-/-;hTDP1 cells + 20 nM CPT, ATP luminescence, 48 h. Potency, µM (titrated, usually from 46.2 µM), for inactives: at the highest dose activity change, negative = growth inhibition, hits mostly inhibitors. hit rate 12% among 420,000; also: potency is read from the fitted curve at half-maximal effect; nearly all actives have a fitted effect of over 55% in size
#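 Chicken DT40 Tdp1-/- cells complemented with human TDP1, 400 cells/well, exposed to compounds plus 20 nM camptothecin for at least 48 h at 37 C; viability read as ATP content by CellTiter-Glo luminescence.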
# TDP1 cell noCPT: qHTS for Inhibitors of human tyrosyl-DNA phosphodiesterase 1 (TDP1): qHTS in cells in absence of CPT | Potency, µM (doses to about 46.2 µM), for inactives: at the top dose activity change, negative = growth inhibition, actives largely listed as inhibitors | DT40 Tdp1-/- hTDP1 cells, no CPT, ATP luminescence, 48 h | AID 686978, 2013 | hit rate 15% among 420,000; also: potency is read from the fitted curve at half-maximal effect; nearly all actives have a fitted effect of over 55% in size
#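 No-CPT arm: Tdp1-/-;hTDP1 DT40 cells (400/well) plus compounds, incubated ≥48 hr at 37 °C. Readout CellTiter-Glo luminescence.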
# The depositor's hits bear a star; u = inconclusive; x = not tested or not shown; [ ] = dose if it differs, or a comment. Unless noted, calls follow the shape of the dose curve; as a rule, active = well fitted curve in the direction sought with a large enough effect; inconclusive = small, poorly fitted or top-dose-only effect, or another doubt; inactive = no such curve, though single readings can be large; an effect the other way counts as inactive or inconclusive. Unless noted, % is scaled to controls: 0 for no effect and ±100 for the full control effect.
SMILES,IL-1B inflam inh,HT1080 IDH1KD tx,HT1080-NT tox,uPA generation,DT40 TDP1 CPT,TDP1 cell noCPT
CCOc1ccccc1C1NC(c2ccc3c(c2)OCO3)=CC(c2ccccc2O)N1 (stereo not given),x,x,x,x,11µM*,14µM*
CCOc1ccc(CC(=O)NCCS(=O)(=O)N2CCN(c3ccccc3OC)CC2)cc1,x,x,x,x,12µM*,21µM*
Cc1nc(NCc2cnn(C)c2)sc1-c1ccn(-c2cccc(F)c2)n1,x,x,x,x,22%[9.04 µM],-24%
CCS(=O)(=O)Nc1ccc(C2=NN(C(=O)c3ccccc3)C(c3cccs3)C2)cc1 (stereo not given),u,u,u,2%,23µM*,21µM*
O=[N+]([O-])c1ccccc1/C=N/Nc1nccnc1Cl,-16,u,-30%,x,0%,-7%
CN(C)c1ccc(/C=C/c2cnnc3ccccc23)cc1,x,x,x,x,7.1µM*,6.3µM*
C[C@@H]1CN([C@@H](C)CO)C(=O)c2cc(Br)cnc2O[C@H]1CN(C)C(=O)CN1CCOCC1,19,1%,5%,x,8%,-3%
COc1ccc2c(c1)C(c1ccc(Cl)cc1)NC(=O)C2 (stereo not given),-7,1%,-3%,12%,u,-29%
COc1ccc(C2(CNC(=O)C(=O)Nc3cccc(C(F)(F)F)c3)CCCC2)cc1OC,x,x,x,x,21µM*,18µM*
O=C(COc1ccccc1)NCC(c1cccs1)S(=O)(=O)c1ccc(Cl)cc1 (stereo not given),x,x,x,x,u,23µM*
CCOc1ccccc1NS(=O)(=O)c1ccc2oc(=O)c3ncn(C)c3c2c1,x,x,x,x,-17%,-6%
COc1ccc(C)cc1NC(=O)CSc1nnc(-c2cc(C)[nH]n2)n1N,0,-4%,5%,-2%,7%,12%
CCN(CC)CCn1c2c(c(SCC(=O)Nc3cccc4ccccc34)nc1=O)CCCC2,-66*,-1%,2%,8%,u,u
Cc1cc(Cn2nc(C(=O)NCc3cccc(C(F)(F)F)c3)cc2-c2ccccc2)on1,-24,-1%,-1%,16%,u,u
Cc1cccc(CC2CC(=O)N(c3nc4ccccc4s3)C2=O)c1 (stereo not given),18,-1%,0%,1%,-20%,3%
Cc1ccc(C)c(CN2CCC(CNC(=O)Cn3ncc4c([nH]c5ccccc54)c3=O)CC2)c1,x,x,x,x,u,15µM*
Cc1c(C(=O)Nc2ccc(F)cc2)oc2ccc(S(=O)(=O)N3CCCCCC3)cc12,x,x,x,x,18µM*,18µM*
S=C(Nc1ccccc1Oc1ccccc1)NC1CCCC1,-9,-2%,2%,-3%,u,18µM*
Cc1nc2ccc(NS(=O)(=O)c3cccc([N+](=O)[O-])c3)cc2s1,12,-16%,-19%,-6%,18µM*,15µM*
COc1ccc(/C=C/c2nc(-c3ccccc3O)n[nH]2)cc1OC,-99*,4%,4%,0%,u,u
CCC(=O)Nc1ccc2ccccc2c1,-1,18%,22%,-3%,5%,9%
COc1ccc(C(=O)CN2C(=O)NC3(CCCCCC3)C2=O)cc1,-21,1%,10%,-5%,-2%,-28%
COC(=O)C1=C(C)N(CCCCCC(=O)O)C(=O)NC1c1ccccc1 (stereo not given),13,11%,14%,2%,5%,-2%
O=C(NC(=S)NNC(=O)c1ccc(Cl)cc1Cl)c1cccnc1,55,-28%,0%,-3%,u,u
COc1ccc(Cl)cc1NC(=O)c1noc2c1CCc1ccccc1-2,x,x,x,x,-13%,-5%
SMILES,IL-1B inflam inh,HT1080 IDH1KD tx,HT1080-NT tox,uPA generation,DT40 TDP1 CPT,TDP1 cell noCPT
CCc1ccc(NC(=O)c2ccc3c(=O)n4nc(Nc5ccccc5C)sc4nc3c2)cc1,x,x,x,x,23µM*,13µM*
CCOC(=O)N1CCc2c(sc3c2c(=O)n(CCc2ccccc2)c(=O)n3CC(=O)Nc2ccc(C)cc2)C1,x,x,x,x,9.2µM*,7.3µM*
CCN(CC)C(=O)c1cccc(-c2csc(C(C)(O)c3ccncc3)n2)c1 (stereo not given),-1,u,u,x,18µM*,21µM*
Cc1ccc(-c2c[n+](CC(=O)Nc3nc(-c4ccc(F)cc4)cs3)c3n2CCC3)cc1,-100*,23µM*,21µM*,-3%,12µM*,10µM*
O=S(=O)(NCc1ccc(Cl)cc1)c1ccc(N2CCCCS2(=O)=O)cc1,x,x,x,x,12µM*,8.2µM*
CC(=O)N1CCc2cc(C(=O)CN3CCN(c4cccc(Cl)c4)CC3)ccc21,15,1%,7%,-13%,15µM*,21µM*
O=C(NCCCN1CCN(c2ccccc2)CC1)Nc1ccccc1C(F)(F)F,-4,3%[9.24 µM],1%,2%,2%,u
Cc1cc(C(=O)CN2C(=O)NC(C)(c3cc(F)ccc3F)C2=O)c(C)n1C1CC1 (stereo not given),-23,-1%,-3%,-3%,u,16µM*
CC1CCC2(CC1)NC(=O)N(CC(=O)NC1CCCCC1C)C2=O (stereo not given),-10,0%,1%,-13%,u,-66%
COc1ccc(Cn2c(C(=O)O)c(CNCc3ccccc3F)c3ccc(OC)cc32)cc1,x,x,x,x,u,16µM*
Nc1nc(-c2ccccn2)nc(N)c1Cc1ccccc1F,15,-10%,-25%,-15%,5.8µM*,4.6µM*
Cc1ccsc1C(=O)N1CCC1(C)C(=O)NS(=O)(=O)c1ccc(C#N)cc1 (stereo not given),-1,1%,26%,x,3%,-14%
CC(C)(C)c1ccc(C(=O)N2CCN(C(=O)C3CCCCC3)CC2)cc1,-10,7%,5%,-1%,15µM*,u
COc1ccccc1Nc1c2c(nc3ccc(NC(=O)c4cccc(F)c4)cc13)CCCC2,x,x,x,x,5.8µM*,2.6µM*
